The full list was thinned out, with hits kept by preference.
Tg IFNy HTS = blocks Toxoplasma gondii growth in the presence of IFN-gamma. 69,000 compounds, 3.8% hits. Toxoplasma gondii growth in IFN-gamma-treated host cells; active compounds read low. activity change, negative = inhibition, % (no concentration beside the values). AID 1259416; in the data active means activity change below about -70%, passing the limit was not always enough;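 further: host cells are HeLa cells infected with Toxoplasma gondii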
* = called active by the depositor; ! = a repeat was not active.

SMILES	Tg IFNy HTS
CCN1c2ccccc2C(=O)NC12CCN(C(=O)c1cc(OC)c(OC)c(OC)c1)CC2	-11.3
CCCN1C(=O)CCc2cc(NC(=O)CCOC)ccc21	7.1
COc1ccc(NC(=O)C(=O)NCCc2csc(-c3ccc(C(F)(F)F)cc3)n2)cc1	111.9
CC[C@@H](C(=O)O)C1CC[C@H](C)C([C@@H](C)[C@H](O)[C@H](C)C(=O)[C@H](CC)C2O[C@]3(C=C[C@@H](O)[C@]4(CC[C@@](C)(C5CC[C@](O)(CC)[C@H](C)O5)O4)O3)[C@H](C)C[C@@H]2C)O1 (stereo partly specified)	-78.8*!
Cc1ccc(NC(=O)c2nc(Nc3ccccc3)c3ccccc3n2)cc1	-6.0
CO[C@@H]1CN(C)C(=O)c2ccc(NC(=O)c3cccnc3)cc2OC[C@@H](C)N(CC2CCCCC2)C[C@H]1C	144.3
CN(C)C(=O)[C@]12CCCN(C(=O)c3ccccn3)C[C@@H]1CN(c1ccccn1)C2	4.2
CN(C)CCO[C@H]1CN(S(=O)(=O)c2ccccc2)[C@H]2COC[C@@H]12	-0.5
CC(C)(C)C(=O)N1CCN(C2c3ccccc3-c3ccccc32)CC1	-94.4*
CCOc1ccc(-c2nc3c(s2)CN(S(=O)(=O)Cc2ccccc2)CC3)cc1	10.3
COc1ccc(-c2cc3c(=O)n(Cc4nc(-c5ccc(OC(C)C)cc5)oc4C)ccn3n2)cc1	-54.1
CCn1cc(C(=O)O[C@H]2C[C@@H](c3ccc(OC)cc3)N(C)C2=O)c(C)n1	-0.6
CO[C@@H]1CN(C)C(=O)c2cc(NC(=O)Nc3ccccc3F)ccc2OC[C@@H](C)N(C(=O)c2cnccn2)C[C@H]1C	44.3
CCN1c2cc(C)ccc2-n2cccc2C12CCN(C(=O)Nc1cccc(C)c1)CC2	-58.9
O=C1N(Cc2ccccn2)C(=O)C2(CCN(CC3CC=CCC3)CC2)N1Cc1ccccc1 (stereo unspecified)	-3.2
O=C1NCCN1CCn1ccnc1-c1ccc(-c2ccccc2Cl)o1	43.5
CCN1c2cc(C)ccc2-n2cccc2C12CCN(C(=O)Nc1ccc(C)c(C)c1)CC2	-93.0*
COc1ccccc1-c1cc2c(=O)n(Cc3nc(-c4cccc(OC)c4OC)oc3C)ccn2n1	-18.9
COc1ccc(OC)c(CNc2nc(-c3nnc(-c4cccc(C)c4)o3)nc3ccccc23)c1	-93.3*
c1cc(CN(Cc2nc(-c3ccc4c(c3)OCO4)no2)CC2CCCO2)ccn1 (stereo unspecified)	-8.3
CC(C)NC(=O)N1CCN(S(=O)(=O)C2CC2)CC2(CC(=O)N(C)C2)C1 (stereo unspecified)	0.1
COc1ccc(CNC(=O)c2cncc(N(C)S(=O)(=O)c3ccc(C)cc3)c2)cc1	-26.7
CSc1cccc(NC(=O)Cn2ncc3c(N4CCCCCC4)ncnc32)c1	102.7
CCOC(=O)c1sc(COc2ccccc2OC)nc1C	0.4
CCN1CCN(CC2(O)CCCN(CCCc3ccccc3)C2=O)CC1 (stereo unspecified)	0.4
SMILES	Tg IFNy HTS
Cc1nn(CCC#N)c(C)c1Cc1c(Cl)cccc1Cl	-110.8*
Cc1oc(-c2ccc(C(=O)NCCN(C)C)cc2)nc1CN1CCc2ccccc21	-111.8*
CCc1nnc(-c2ccc3ccn(CC(=O)N4CCN(c5ccccn5)CC4)c3c2)o1	44.2
Cc1ccc(-c2nc(Cn3nnc(C(=O)NCc4ccc(F)cc4)c3C)c(C)o2)cc1	109.8
CC(C)c1cc(C(=O)NCc2cc(-c3ccco3)on2)n(C)n1	3.0
CCN1Cc2c(C(=O)NCC(C)(C)C)ncn2-c2ccccc2S1(=O)=O	65.1
COCCC(=O)N1Cc2[nH]nc(COc3cccnc3)c2C1	4.7
COc1ccc(/C=C/CN2CCCCC2c2ccccn2)cc1 (stereo unspecified)	19.9
COC(=O)c1ccc2nc(N)sc2c1	-27.9
O=c1cc(-c2cnccn2)nc2cc(-c3ccc(Cl)cc3Cl)[nH]n12	12.3
Cc1cccc(NC(=O)C(=O)NCCc2csc(-c3ccc(Cl)cc3)n2)c1	-26.6
COC[C@H]1CCCN1C(=O)COc1c(C)ccc(C)c1C	-0.7
CCc1csc(CNC(=O)[C@@H](N)CC2CCCCC2)n1	-3.5
Cc1ccc(C)c(-n2c(C)cn3c4c(=O)n(CCN5CCOCC5)c(=O)n(C)c4nc23)c1	-76.5*
O=C(NCCc1c[nH]c2ccc(Cl)cc12)c1cc(-c2ccccn2)nc2ccccc12	-69.9
CN1CCN(C2=Nc3cc(F)ccc3Cc3ccccc32)CC1	2.9
O=C(NCc1noc(Cc2ccccc2)n1)c1cccc2ccnn12	6.9
O=C(c1ccc2c(c1)OCO2)N1Cc2cnn(CCO)c2C1	3.9
O=C(/C=C/c1ccccc1)NC(NC(=S)Nc1cccc2cccnc12)C(Cl)(Cl)Cl (stereo unspecified)	-35.8
Cc1cc2c(cc3c(=O)n(CCC#N)nc(C)n32)s1	-90.5*
CN(Cc1cn[nH]c1-c1ccccc1)C(=O)[C@H]1C[C@@H]2C=C[C@H]1C2	-11.3
CCCSc1ncc(-c2nccn2-c2ccc3n[nH]nc3c2)cn1	-11.5
C=C[C@H]1CN2CC[C@H]1C[C@@H]2[C@@H](O)c1ccnc2ccc(OC)cc12	-88.2*!
Cn1c(=O)c(-c2nc(-c3ccc(Cl)cc3)no2)c(O)c2cc(F)ccc21	30.8
